These results are taken from PubChem BioAssay (NCATS).

The target of test [1] is Glucocorticoid receptor (Homo sapiens) (UniProt P04150). In words: qHTS assay for small molecule antagonists of glucocorticoid receptor signaling (AID 588533; active means well fitted inhibition curve with a large enough effect in the signal ratio, with a control signal flat, not every such curve was filed as active; the % refers to the signal ratio;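 further: cells stimulated with 2 nM dexamethasone as agonist; on the % scale 0 is the no-effect control and ±100 the full control effect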). The method, boiled down: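 Antagonist-mode qHTS: compound titrations added to GRE-bla HeLa cells, then dexamethasone 2 nM final; 18 h, 37 C. CCF4 FRET fluorescence normalized to dexamethasone and DMSO; IC50 from Hill fit.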
Chain of Glucocorticoid receptor (Homo sapiens) (P04150 whole entry, looked up): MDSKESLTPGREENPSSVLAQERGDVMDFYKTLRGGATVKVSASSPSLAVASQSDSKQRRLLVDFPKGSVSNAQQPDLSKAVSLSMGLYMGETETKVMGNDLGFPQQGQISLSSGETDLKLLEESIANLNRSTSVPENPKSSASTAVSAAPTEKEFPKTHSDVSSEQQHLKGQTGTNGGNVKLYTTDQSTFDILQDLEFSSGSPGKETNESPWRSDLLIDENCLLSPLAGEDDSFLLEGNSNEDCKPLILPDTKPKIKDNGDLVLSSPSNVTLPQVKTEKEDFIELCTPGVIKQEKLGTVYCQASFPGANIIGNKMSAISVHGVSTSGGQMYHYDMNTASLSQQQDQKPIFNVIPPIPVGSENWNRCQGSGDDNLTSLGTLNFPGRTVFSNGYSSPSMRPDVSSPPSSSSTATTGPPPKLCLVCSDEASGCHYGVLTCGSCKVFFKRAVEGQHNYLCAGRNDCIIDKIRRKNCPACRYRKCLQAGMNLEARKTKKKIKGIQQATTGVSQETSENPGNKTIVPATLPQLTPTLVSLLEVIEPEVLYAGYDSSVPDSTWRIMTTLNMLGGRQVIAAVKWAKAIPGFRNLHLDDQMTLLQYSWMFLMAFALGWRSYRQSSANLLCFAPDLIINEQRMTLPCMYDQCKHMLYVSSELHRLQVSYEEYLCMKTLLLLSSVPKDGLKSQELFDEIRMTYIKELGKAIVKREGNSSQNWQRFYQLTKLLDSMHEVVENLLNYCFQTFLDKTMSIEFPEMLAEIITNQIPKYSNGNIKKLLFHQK
For orientation: qHTS replaces the single test concentration by a dilution series.

The target in test [2] is Peroxisome proliferator-activated receptor delta (Homo sapiens) (UniProt Q03181). Put plainly: qHTS assay for small molecule agonists of peroxisome proliferator-activated receptor delta signaling (AID 588534).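 Further: 0% = DMSO basal wells and 100% = positive control agonist at 10 µM.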 The method, boiled down:
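Agonist-mode beta-lactamase reporter readout (CCF4 dye, 2 h at RT) after 18 h at 37 °C exposure to a titration; Hill-equation fitting gave EC50 and maximal response.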

Test [3] in a line: qHTS assay for small molecule antagonists of peroxisome proliferator-activated receptor delta signaling (AID 588535; active means well fitted inhibition curve with a large enough effect in the signal ratio, with a control signal flat, not every such curve was filed as active; the % refers to the signal ratio;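 on max response: cells co-treated with a PPAR-delta agonist as stimulator during compound exposure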). The following applies: HEK293T PPARd-UAS-bla, beta-lactamase FRET ratio, 18 h; 460 nm channel. The method, boiled down: (§1)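 Titrations were run on PPAR-delta-UAS-bla HEK293T cells in charcoal/dextran-stripped serum, incubated 18 h at 37 C. CCF4 fluorescence (460/530 nm) after 2 h RT; Hill equation yields IC50 and maximal response.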

Test [4] has as its target Peroxisome proliferator-activated receptor delta (Homo sapiens) (UniProt Q03181). The description is as above. The method, boiled down:
as §1

The target in test [5] is Peroxisome proliferator-activated receptor gamma (Homo sapiens) (UniProt P37231). Put plainly: qHTS assay for small molecule antagonists of peroxisome proliferator-activated receptor gamma signaling (AID 588537; active means well fitted inhibition curve with a large enough effect in the signal ratio, with a control signal flat, not every such curve was filed as active; the % refers to the signal ratio;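 further: reporter cells co-stimulated with 50 nM rosiglitazone agonist during compound treatment; % of control where 0% means no effect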). The method, boiled down:
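Antagonist-mode β-lactamase reporter screen run as a titration series. HEK293 PPARγ-UAS-bla cells are stimulated with rosiglitazone (50 nM final) for 16 h, then CCF4 is read at 460/530 nm. Data are scaled between DMSO and rosiglitazone and fitted to the Hill equation.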

Test [6] has as its target Vitamin D3 receptor (Homo sapiens) (UniProt P11473). Put plainly: qHTS assay for small molecule antagonists of vitamin D receptor signaling (AID 588541).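 Further: receptor activated by calcitriol during compound treatment; series mostly up to about 77 µM; on the % scale 0 is the no-effect control and ±100 the full control effect.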 The method, boiled down:
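Antagonist-mode beta-lactamase reporter assay: HEK293T VDR-UAS-bla cells were exposed to titrated compound alongside 1-alpha,25-dihydroxyvitamin D3 at 3 nM final for 16 h. Values were normalized to the 50 nM agonist control and DMSO basal, with IC50 and efficacy from Hill equation fits.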

For test [7] the target is unchanged. In words: qHTS assay for small molecule agonists of vitamin D receptor signaling (AID 588543).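 Further: 0% = DMSO basal and 100% = reference agonist control.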 The method, boiled down: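 Measured: β-lactamase reporter activity (CCF4, 405 nm excitation, 460/530 nm emission) in HEK293T VDR-UAS-bla cells after 16 h compound exposure at 37 °C. Normalization against 50 nM 1α,25-dihydroxyvitamin D3 and DMSO; Hill-fit EC50.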
For test [8], the target named is Retinoic acid receptor RXR-alpha (Homo sapiens) (UniProt P19793). In words: qHTS assay for small molecule agonists of retinoid X receptor alpha signaling (AID 588544).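 On activation: 0% = DMSO basal wells and 100% = reference agonist.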
Chain of Retinoic acid receptor RXR-alpha (Homo sapiens) (P19793 whole entry, looked up): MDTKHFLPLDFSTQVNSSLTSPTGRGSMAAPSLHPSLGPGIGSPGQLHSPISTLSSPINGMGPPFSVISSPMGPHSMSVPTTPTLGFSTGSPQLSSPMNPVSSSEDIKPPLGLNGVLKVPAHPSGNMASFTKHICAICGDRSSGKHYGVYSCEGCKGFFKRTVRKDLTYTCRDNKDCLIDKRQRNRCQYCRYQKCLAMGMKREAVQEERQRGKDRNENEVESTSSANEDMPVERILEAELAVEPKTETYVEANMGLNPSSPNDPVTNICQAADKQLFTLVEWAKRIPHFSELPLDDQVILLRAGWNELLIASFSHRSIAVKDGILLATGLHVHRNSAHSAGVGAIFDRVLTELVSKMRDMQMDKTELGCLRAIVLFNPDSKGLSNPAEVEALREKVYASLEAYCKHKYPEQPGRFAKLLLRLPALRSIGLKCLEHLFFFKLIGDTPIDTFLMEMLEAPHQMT
The target in test [9] is Thyroid hormone receptor beta (Homo sapiens) (UniProt P10828). Put plainly: qHTS assay for small molecule agonists of thyroid hormone receptor beta signaling (AID 588545).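 Further: 0% = DMSO only and 100% = 10 nM T3.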 The method, boiled down: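 Stimulation of a TR-driven beta-lactamase reporter was quantified in GripTite HEK 293 cells. Compound series ran for 18 hrs; curves were normalized to T3 and DMSO controls and fitted to yield EC50.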
Chain of Thyroid hormone receptor beta (Homo sapiens) (P10828 whole entry, looked up): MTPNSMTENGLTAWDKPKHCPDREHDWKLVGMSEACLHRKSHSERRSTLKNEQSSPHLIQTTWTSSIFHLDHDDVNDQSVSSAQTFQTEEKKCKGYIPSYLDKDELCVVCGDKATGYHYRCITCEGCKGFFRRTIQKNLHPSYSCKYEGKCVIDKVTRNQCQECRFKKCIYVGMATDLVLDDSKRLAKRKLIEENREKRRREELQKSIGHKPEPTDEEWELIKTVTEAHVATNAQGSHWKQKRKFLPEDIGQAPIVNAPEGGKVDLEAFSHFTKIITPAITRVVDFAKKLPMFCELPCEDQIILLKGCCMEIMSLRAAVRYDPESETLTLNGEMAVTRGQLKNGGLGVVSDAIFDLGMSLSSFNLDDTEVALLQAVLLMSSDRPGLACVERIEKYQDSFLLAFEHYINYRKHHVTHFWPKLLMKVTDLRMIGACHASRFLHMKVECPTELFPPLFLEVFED

The nature of test [10]: qHTS assay for small molecule antagonists of retinoid X receptor alpha signaling (AID 588546; active means well fitted inhibition curve with a large enough effect in the signal ratio, with a control signal flat, not every such curve was filed as active; the % refers to the signal ratio;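 further: cells stimulated with 9-cis-retinoic acid as agonist; on the % scale 0 is the no-effect control and ±100 the full control effect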). The following applies: HEK293T RXRa-UAS-bla, beta-lactamase ratio, antagonist mode; measured here: W530 green channel, cytotoxicity proxy. The method, boiled down: (§2)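 Beta-lactamase reporter inhibition, read as CCF4 fluorescence ratio (ex 405, em 460/530 nm) after 2 h at RT. HEK293T UAS-bla cells, 2500/well, were stimulated with 9-cis-RA at 500 or 100 nM final alongside test compound for 18 h at 37 C.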

The target in test [11] is Thyroid hormone receptor beta (Homo sapiens) (UniProt P10828). Put plainly: qHTS assay for small molecule antagonists of thyroid hormone receptor beta signaling (AID 588547; active means well fitted inhibition curve with a large enough effect in the signal ratio, with a control signal flat, not every such curve was filed as active; the % refers to the signal ratio). The following applies: TR-UAS-bla HEK293, beta-lactamase ratio, antagonist mode, 18 h. The method, boiled down:
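Inhibition of T3-driven (0.4nM final) beta-lactamase reporter activity was measured over 0.59 nM to 92 uM compound after 18 h at 37 C. The cells were GripTite HEK293 TR-UAS-bla in charcoal/dextran-stripped serum, with CCF4 ratio read-out and IC50 from Hill fits.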

The nature of test [12]: qHTS assay for small molecule agonists of the antioxidant response element (ARE) signaling pathway (AID 651741; active means well fitted activation curve with a large enough effect in the signal ratio; the % refers to the signal ratio; further: % of control where 0% means no effect). The method, boiled down:
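Beta-lactamase reporter under ARE control in HepG2 cells, 2,000 per well, was induced by 16 h compound treatment at 37 C. Read-out was fluorescence from LiveBLAzer B/G FRET substrate after 2 h at room temperature.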

Test [13] in a line: qHTS assay for small molecule activators of the p53 signaling pathway (AID 651743; active means well fitted activation curve with a large enough effect in the signal ratio, not every such curve was filed as active; the % refers to the signal ratio; further: series mostly up to about 92 µM; % of control where 0% means no effect). The following applies: HCT-116 p53RE-bla, beta-lactamase FRET ratio, 16 h; activation: stronger effect = higher value. The method, boiled down:
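After 16 hours compound treatment at 37 C, HCT-116 cells stably expressing p53RE-driven beta-lactamase were loaded with LiveBLAzer B/G FRET substrate for 2 hours at room temperature. Fluorescence intensity served as the p53 activation read-out.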

The nature of test [14]: qHTS assay for small molecule activators of the nuclear factor-kappa B (NF-kB) signaling pathway (AID 651749; active means well fitted activation curve with a large enough effect in the signal ratio; the % refers to the signal ratio; further: series mostly up to about 77 µM; % of control where 0% means no effect). The following applies: NF-kB-bla ME-180 cells, beta-lactamase FRET ratio, 16 h; activation: stronger effect = higher value. The method, boiled down:
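Activation measured after 16 hr compound treatment at 37C, 5% CO2, of 2,000 ME-180 cells/well stably expressing an NF-kB response element–driven beta-lactamase reporter, via FRET-disruption fluorescence.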

Test [15] can be described thus: qHTS assay for environmental chemicals that activate the Aryl hydrocarbon Receptor (AhR) signaling pathway (AID 651777; active means well fitted curve in the direction sought with a large enough effect; an effect the other way counts as inactive or inconclusive; further: % of control where 0% means no effect; nearly all actives have a fitted effect of over 15% in size). The following applies: 1A2-DRE human hepatoma cells, luciferase, 24 h; activation: stronger effect = higher value. The method, boiled down: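 Quantitative HTS in stably transfected human liver-derived cells whose luciferase gene sits downstream of the CYP1A2 promoter and dioxin response element. After 24 hr exposure at 37 C, One-Glo luminescence was measured.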

The target of test [16] is Peroxisome proliferator-activated receptor alpha (Homo sapiens) (UniProt Q07869). Put plainly: qHTS assay for small molecule agonists of the peroxisome proliferator-activated receptor alpha (PPARalpha) signaling pathway (AID 651778; active means well fitted curve in the direction sought with a large enough effect; an effect the other way counts as inactive or inconclusive; further: % of control where 0% means no effect). The following applies: PathHunter PPARalpha complementation, chemiluminescence, 6 h; max response: stronger effect = higher value. The method, boiled down: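 Chemiluminescence from complemented enzyme reported PPARalpha activation in cells after 6 hr of compound treatment at 37 C. The detection reagent was incubated for 60 min at room temperature, and compounds were scored as agonists.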
Chain of Peroxisome proliferator-activated receptor alpha (Homo sapiens) (Q07869 whole entry, looked up): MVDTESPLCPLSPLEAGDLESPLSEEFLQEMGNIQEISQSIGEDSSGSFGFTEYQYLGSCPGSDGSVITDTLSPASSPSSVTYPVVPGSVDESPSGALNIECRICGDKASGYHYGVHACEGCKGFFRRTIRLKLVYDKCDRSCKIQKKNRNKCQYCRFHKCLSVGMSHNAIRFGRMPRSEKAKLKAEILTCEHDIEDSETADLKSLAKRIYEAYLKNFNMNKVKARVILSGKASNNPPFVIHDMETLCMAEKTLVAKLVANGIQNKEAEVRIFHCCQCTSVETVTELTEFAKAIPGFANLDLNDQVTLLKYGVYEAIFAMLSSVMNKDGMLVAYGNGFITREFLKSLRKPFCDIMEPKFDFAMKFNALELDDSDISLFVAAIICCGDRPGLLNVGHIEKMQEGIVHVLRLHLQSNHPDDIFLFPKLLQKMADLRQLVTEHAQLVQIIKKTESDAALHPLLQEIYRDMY

A short description of test [17]: qHTS assay for small molecule agonists of the antioxidant response element (ARE) signaling pathway measured by Nrf2-dependant transcriptional activity (AID 720636; active means well fitted curve in the direction sought with a large enough effect in the repeat runs; an effect the other way counts as inactive or inconclusive; further: % of control where 0% means no effect). The method, boiled down: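 Quantitative HTS format in HepG2 cells stably expressing an ARE-luciferase reporter; 16 hr compound treatment at 37 C, luciferase signal detected with ONE-Glo.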
Test [18] can be described thus: qHTS assay for small molecule agonists of the antioxidant response element (ARE) signaling pathway measured by Nrf2-dependant transcriptional activity - cell viability counter screen (AID 720653; active means well fitted curve in the direction sought with a large enough effect in the repeat runs; an effect the other way counts as inactive or inconclusive; further: on the % scale 0 is the no-effect control and ±100 the full control effect). The following applies: ARE-bla HepG2 viability, CellTiter-Glo ATP luminescence, 16 h; max response: stronger effect = lower value. The method, boiled down:
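Cytotoxicity counter screen: intracellular ATP quantified by CellTiter-Glo luminescence in the same ARE-bla HepG2 plates, after 16 h compound exposure and a 2 h beta-lactamase substrate step.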

Test [19] can be described thus: qHTS assay for cell viability of HEK293 cells (AID 743288; active means well fitted curve in the direction sought with a large enough effect; an effect the other way counts as inactive or inconclusive; further: on the % scale 0 is the no-effect control and ±100 the full control effect; nearly all actives have a fitted effect of over 50% in size). The following applies: ATP luminescence (CellTiter-Glo), 18 h; max response: stronger effect = lower value. The method, boiled down: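 HEK293, 18 h, 37 C, ATP luminescence. Cells at 2,000/well were allowed at least 5 h to settle before dosing; CellTiter-Glo developed 30 min at RT.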
Test [20] deals with Nuclear receptor subfamily 1 group I member 2 (Rattus norvegicus) (UniProt Q9R1A7). In words: qHTS assay for small molecule activators of the rat pregnane X receptor (rPXR) signaling pathway (AID 651751; call rule not given here; further: 0% is about no effect). The following applies: rPXR reporter cells, luciferase (One-Glo), 24 h.
Chain of Nuclear receptor subfamily 1 group I member 2 (Rattus norvegicus) (Q9R1A7 whole entry, looked up): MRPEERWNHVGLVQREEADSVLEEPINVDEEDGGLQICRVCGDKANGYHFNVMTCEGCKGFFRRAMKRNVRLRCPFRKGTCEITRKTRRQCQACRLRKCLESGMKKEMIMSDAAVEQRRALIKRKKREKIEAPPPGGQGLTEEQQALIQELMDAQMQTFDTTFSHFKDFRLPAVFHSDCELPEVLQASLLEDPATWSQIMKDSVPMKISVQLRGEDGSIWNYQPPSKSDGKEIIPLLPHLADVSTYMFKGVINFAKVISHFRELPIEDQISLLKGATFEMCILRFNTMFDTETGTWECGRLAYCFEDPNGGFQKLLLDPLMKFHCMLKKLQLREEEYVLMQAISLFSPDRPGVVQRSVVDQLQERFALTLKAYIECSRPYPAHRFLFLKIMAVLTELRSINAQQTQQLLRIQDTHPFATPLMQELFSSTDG
In test [21] the target is Peroxisome proliferator-activated receptor gamma (Homo sapiens) (UniProt P37231). In words: qHTS assay for small molecule agonists of peroxisome proliferator-activated receptor gamma signaling (AID 588536; active means well fitted curve in the direction sought with a large enough effect in the signal ratio, with a control signal flat, not every such curve was filed as active; the % refers to the signal ratio;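 further: 0% = DMSO basal wells and 100% = rosiglitazone at 2 µM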). The method, boiled down:
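This is an agonist-mode beta-lactamase reporter assay in HEK293 PPAR-gamma-UAS-bla cells with 1% charcoal/dextran FBS. Compound titrations ran 16 h at 37 C before CCF4 detection. EC50 and efficacy are Hill fits scaled to 2 uM rosiglitazone (100%) and DMSO basal.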

Test [22] is described as follows: qHTS assay for small molecule agonists of retinoid X receptor alpha signaling (AID 588544).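 On activation: 0% = DMSO basal wells and 100% = reference agonist.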 The following applies: HEK293T RXRa-UAS-bla, beta-lactamase reporter, 18 h; 530 nm emission.
Test [23] addresses Retinoic acid receptor RXR-alpha (Homo sapiens) (UniProt P19793). In words: qHTS assay for small molecule antagonists of retinoid X receptor alpha signaling (AID 588546).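 Further: cells stimulated with 9-cis-retinoic acid as agonist; on the % scale 0 is the no-effect control and ±100 the full control effect.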 The following applies: HEK293T RXRa-UAS-bla, beta-lactamase ratio, antagonist mode. The method, boiled down: as §2
Test [24] in a line: qHTS assay for cell viability of the p53RE-bla HCT-116 cell line (AID 743292; active means well fitted curve in the direction sought with a large enough effect; an effect the other way counts as inactive or inconclusive; further: on the % scale 0 is the no-effect control and ±100 the full control effect; nearly all actives have a fitted effect of over 55% in size). The method, boiled down:
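Viability of compound-treated p53RE-bla HCT-116 cells is taken from ATP-dependent luciferase luminescence. Treatment lasts 16 h at 37 C after a 5 h settling period; detection follows 30 min at room temperature.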

The nature of test [25]: qHTS assay for small molecule activators of the human pregnane X receptor (PXR) signaling pathway (AID 720659; call rule not given here; further: 0% is about no effect).

Results filed as inconclusive are left out. Calls of active or inactive are those of the source. Unless noted, the call rests on the fitted dose curve.

Chain of Vitamin D3 receptor (Homo sapiens) (P11473 whole entry, looked up): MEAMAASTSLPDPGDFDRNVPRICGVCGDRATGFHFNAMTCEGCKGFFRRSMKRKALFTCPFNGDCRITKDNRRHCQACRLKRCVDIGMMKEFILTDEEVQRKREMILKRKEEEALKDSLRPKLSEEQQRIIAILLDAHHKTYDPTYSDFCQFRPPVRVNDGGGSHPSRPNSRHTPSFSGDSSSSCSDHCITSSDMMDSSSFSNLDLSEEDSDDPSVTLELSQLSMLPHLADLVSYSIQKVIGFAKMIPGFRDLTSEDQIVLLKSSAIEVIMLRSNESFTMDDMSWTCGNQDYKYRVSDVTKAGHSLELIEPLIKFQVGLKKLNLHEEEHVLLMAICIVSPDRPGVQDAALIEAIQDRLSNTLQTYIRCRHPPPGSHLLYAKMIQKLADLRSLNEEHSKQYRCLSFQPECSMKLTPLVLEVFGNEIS
Chain of Peroxisome proliferator-activated receptor delta (Homo sapiens) (Q03181 whole entry, looked up): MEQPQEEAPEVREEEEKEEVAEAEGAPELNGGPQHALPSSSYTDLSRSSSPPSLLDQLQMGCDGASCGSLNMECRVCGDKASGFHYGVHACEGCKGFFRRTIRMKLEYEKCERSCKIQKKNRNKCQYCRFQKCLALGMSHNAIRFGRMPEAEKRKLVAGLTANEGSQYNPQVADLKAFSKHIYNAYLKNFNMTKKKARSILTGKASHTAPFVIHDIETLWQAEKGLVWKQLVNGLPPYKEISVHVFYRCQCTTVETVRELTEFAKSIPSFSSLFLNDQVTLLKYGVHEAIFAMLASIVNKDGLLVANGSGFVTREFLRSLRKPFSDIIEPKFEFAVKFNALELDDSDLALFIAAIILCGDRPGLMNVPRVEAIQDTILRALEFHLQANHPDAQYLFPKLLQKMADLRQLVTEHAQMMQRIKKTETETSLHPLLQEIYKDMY
Chain of Peroxisome proliferator-activated receptor gamma (Homo sapiens) (P37231 whole entry, looked up): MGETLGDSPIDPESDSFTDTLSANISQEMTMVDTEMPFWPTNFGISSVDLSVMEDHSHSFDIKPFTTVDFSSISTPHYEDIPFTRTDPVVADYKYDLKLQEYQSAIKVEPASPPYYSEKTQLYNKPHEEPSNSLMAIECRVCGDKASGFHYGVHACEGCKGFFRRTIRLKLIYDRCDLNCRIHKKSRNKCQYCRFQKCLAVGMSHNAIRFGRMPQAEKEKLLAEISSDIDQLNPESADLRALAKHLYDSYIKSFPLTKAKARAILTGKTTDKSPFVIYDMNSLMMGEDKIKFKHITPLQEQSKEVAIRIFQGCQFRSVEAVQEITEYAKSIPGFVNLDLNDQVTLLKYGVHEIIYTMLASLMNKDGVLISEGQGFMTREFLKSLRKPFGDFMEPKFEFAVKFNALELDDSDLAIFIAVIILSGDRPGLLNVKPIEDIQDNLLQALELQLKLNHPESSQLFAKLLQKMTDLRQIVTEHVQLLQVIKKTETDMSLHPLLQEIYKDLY

For the molecule `CNC(=O)O/N=C(\C)SC`, the Potency entry in test [1], in test [4], in test [5], in test [6], in test [8] and in [9] was “inactive” in each case. The Potency result in test [12] and in test [17] was “inactive” in each case. For the same molecule, the molecule was called inactive in test [2] and in test [7]. Besides, the max response in [3] was 24.5%; in [10] it was -3.33%; in test [16], -0.714% (inactive); in test [18] it was -4.43% (inactive); in [19], -6.55% (inactive); in [20], -0.197% (inactive). Moreover, the activity change % (negative = inhibition) in test [11] is -8.81% (inactive). Further, the figures for the activation in test [13], in test [14] and in [15] were -0.165% (inactive), -0.423% (inactive) and -1.88% (inactive), respectively.

For the molecule `O=C(O)CNC(=O)c1ccc(CO)o1`, the molecule was called inactive in test [2].

In the case of `C=Cc1ccccn1`, the molecule was classed as inactive in test [2].

As for `CC/C(=N\OC/C=C/Cl)C1=C(O)CC(C2CCOCC2)CC1=O` (stereo not given), the Potency entry in test [1], in [4], in [21], in test [5], in [6] and in test [8] was “inactive” throughout. Besides, the Potency entry in [9], in test [17] and in test [24] was “inactive” each time. The molecule was called inactive in test [2], in test [7] and in test [25]. Further, the max response in test [3] is 17.7%; in test [22], -4.82%; in test [10], 0.449%; in [23], 3.36% (inactive); in [16] it was -0.709% (inactive); in test [18], 1.41% (inactive). The max response in test [19] is 3.9% (inactive). Besides, the activity change % (negative = inhibition) in [11] was -7.66% (inactive). Further, the activation in test [13] was -3.67% (inactive); in test [14] it was -1.9% (inactive); in [15], 0.936% (inactive).
